Records with an inconclusive call do not appear. A call without a number means that no potency is given here. Active and inactive are the calls of the source. Calls come from the whole dose curve; as a rule, active = well fitted inhibition curve with a large enough effect; inconclusive = small, poorly fitted or top-dose-only effect; inactive = no such curve, though single readings can be large or run the other way.

This experiment in a line: Primary fluorescence-based thiol-reactive (MSTI) qHTS assay for identification of artifact compounds. (AID 1845221).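 Note: thiol-reactive compounds lower the probe fluorescence signal; nearly all actives have a fitted effect of over 65% in size.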 To be noted: MSTI thiol-reactivity probe, 1 h; series mostly up to 53.8 µM. The method in brief:
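One-hour, room-temperature, dark incubation of compound with 4 uM MSTI in PBS (pH 7.4, 2% DMSO) precedes a fluorescence read at 525 nm excitation, 598 nm emission; Hill-equation fitting yields concentration-response values.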
Turning to `COC1=CC(=O)O[C@@H](CCc2ccccc2)C1`, the Potency entry was “inactive”.
With `CC1=C2C[C@H]3[C@@H](CC=C4C[C@@H](O)CC[C@@]43C)[C@@H]2CC[C@]12O[C@@H]1C[C@H](C)CN[C@H]1[C@H]2C`, the Potency result was “inactive”.
Turning to `OCCCCC#Cc1cncc(OC[C@@H]2CCN2)c1`, the Potency entry is “inactive”.
On the same count and under the same terms, for `C[C@]12CC[C@@H](O)C[C@H]1CC[C@@H]1[C@@H]2CC[C@]2(C)C(=O)CC[C@@H]12` the value was “inactive”; for `CC(=O)OC12C(O)C(C)C3(O)C4C=C(C)C(=O)C4CC(CO)=CC3C1C2(C)C` (configuration not stated), “inactive”; for `COc1ccccc1CN[C@H]1C2CCN(CC2)[C@H]1C(c1ccccc1)c1ccccc1`, “inactive”.
Take `CCCCCCn1c(=O)c(C(=O)Nc2ccc(C(=O)OCCC)cc2)c(O)c2ccccc21`: the activity change, negative = thiol reactive is -6.91% [at 11.5 µM] (inactive).
As for `COC1=CC(=O)O[C@@H](/C=C/c2ccccc2)C1`, the Potency entry was “inactive”.
On the same count and under the same terms, next, `CCCN1CCO[C@H]2c3cc(O)ccc3OC[C@@H]21`: “inactive”; `CCN1C[C@]2(COC)[C@H](O)C[C@H](OC)[C@]34[C@@H]5C[C@]6(O)[C@H](OC(=O)c7ccccc7)[C@@H]5[C@@](O)([C@H]([C@H](OC)[C@H]23)[C@@H]14)[C@@H](O)[C@@H]6OC`: “inactive”; `C[C@H](NC(=O)Cc1cc(F)cc(F)c1)C(=O)N[C@@H]1N=C(c2ccccc2)c2ccccc2N(C)C1=O`: “inactive”.
Still for that read-out and setting: next, `C1=C2CCCN[C@H]2[C@@H]2C[C@H]1[C@H]1CCCCN1C2`: “inactive”.

These data come from PubChem BioAssay (NCATS).
